Source: PubChem BioAssay
Many of the other results were omitted from the sample, so hits are more common in it than they were.
KDM5B inhibitor – inhibitors of human KDM5B histone demethylase; Q9UGL1; KDM5B demethylase, FDH-coupled NADH fluorescence (FDH is formaldehyde dehydrogenase); Potency, µM (doses to about 57.7 µM), usual class: inhibitors; actives 2.6% (n = 220,000); AID 1347165; active = well fitted inhibition curve with a large enough effect; note: 0% is about no effect; nearly all actives have a fitted effect of over 70% in size
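Here, H3K4me3 peptide (12.5 µM in substrate mix) is demethylated by KDM5BΔAP, 200 nM final, after 10 min compound exposure. Formaldehyde product is coupled through FDH (0.25 U/mL in mix) to NADH fluorescence; 30-min ΔRFU feeds dose-response curves.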
* marks the source's active call; other numbers are inactive results; i = inactive. Potency is the fitted concentration of half-maximal effect.

SMILES | KDM5B inhibitor
COc1ccc(NC(=O)Cn2cccc2-c2nc(-c3ccccc3)no2)cc1 | i
Cc1nc(CN2Cc3nc(-c4ccccc4)ccc3OCC2=O)cs1 | i
COc1c(N)ccnc1-c1cccc(CN2CCOCC2)c1 | i
CC(C)NC(=O)c1cc(-c2ccc(Cl)nc2)nc2c1cnn2C | 56µM*
O=C(c1cccc(OC2CN(Cc3cccc(F)c3F)C2)c1)N1CCOCC1 | i
COCCOc1ccc2c(n1)CCN(C(=O)Cc1ccccc1)C2 | i
c1ccc(N2CC3(CN(CC4CC4)CC3CNc3cccnc3)C2)cc1 (stereo not drawn) | i
Cc1c(OCC(=O)C(C)(C)C)ccc2c3c(c(=O)oc12)CCC3 | i
O=C(CCNc1cnc2cnccn12)NCc1ccc(F)c(Cl)c1 | 25µM*
COC1CCC12CCN(C(=O)c1cccs1)CC2 (stereo not drawn) | i
CCc1nc2c(=O)n(CC(=O)NC(C)c3ccccc3)nc(C)c2s1 (stereo not drawn) | i
COc1ccc(CC(=O)N(C)C2CCc3nnc(C)n3CC2)cc1Cl (stereo not drawn) | 20µM*
CC(C)Cc1nc2nccc(-c3ccncc3)n2n1 | 28µM*
CC1(C)C(c2ccccc2)=[N+]([O-])C(c2ccc(Cl)cc2Cl)N1O (stereo not drawn) | i
O=C(NCC1CCOCC1)Nc1ccccc1C(F)(F)F | i
CCOc1ccc(CNC(=O)c2ccc3oc(=O)n(Cc4ccccc4)c3c2)cc1 | i
Cc1cc(C(=O)NCC(F)(F)F)c2c(C3CCNCC3)noc2n1 | i
CCC1CN(C(=O)C2CCN(c3nc4ccccc4o3)CC2)CCO1 (stereo not drawn) | i
CCCc1ccc(OCc2ccc(C(=O)O)cc2)cc1 | i
O=C(c1ccc(Cl)cc1)N1CCC2(CC1)C(=O)NCN2CCc1ccc(Cl)cc1 | i
O=[S+]([O-])(NCC1CN(Cc2ccc(O)cc2)CC12CN(c1ccccc1)C2)c1ccccc1 (stereo not drawn) | i
O=C(c1c(F)cccc1F)N1CCC(OC2CCN(Cc3ccccc3)CC2)CC1 | i
C[S+](=O)([O-])c1ccc(-c2nccc3c(=O)cc(-c4ccncc4)oc23)cc1 | 32µM*
c1cc(-c2noc([C@@H]3CCCN3Cc3ncc[nH]3)n2)cc(N2CCOCC2)n1 | 32µM*
CC(C)(C)c1ccc(C2CCCN2CC(=O)N2CCCCC2)cc1 (stereo not drawn) | i
SMILES | KDM5B inhibitor
Cc1ccc(-c2ccc(CCC(=O)N[C@@H]3CCOC[C@H]3OCC(=O)O)o2)cc1 | 28µM*
Fc1ccc(-c2ccc3ncc(Nc4ccnc(N5CCOCC5)c4)n3n2)cc1 | i
O=C1CC(c2noc(-c3cc(F)ccc3Cl)n2)CN1c1ccc(F)cc1 (stereo not drawn) | i
CCc1ccccc1N/C=C(\C#N)c1nc(-c2ccc(C)cc2)cs1 | i
CCNC(=O)C1CCCN(c2ncnc3onc(C)c23)C1 (stereo not drawn) | i
CCN(C(=O)Cn1nc(Cc2ccncc2)c2ccccc2c1=O)c1cc(Cl)ccc1OC | i
Cc1ccccc1-c1cnc2[nH]cc(CC(=O)Nc3ccn(C)n3)c2c1 | 32µM*
CC(=O)c1ccc(NC(=O)COc2ccccc2-c2nc(C(C)C)no2)cc1 | i
O=C1N(c2ccccc2)c2ccccc2C12CCN(Cc1ccc(F)cc1)C2 (stereo not drawn) | i
Cc1cc(C(=O)NC2CCS(=O)(=O)C2)c2ccc(F)cc2n1 (stereo not drawn) | i
Cc1ccc2c(C)c(C(=O)Nc3nc(-c4ccc(C)s4)ns3)oc2c1 | i
Cc1ccc(C(=O)N2CCC3(CC2)NC(=O)N(Cc2ccc(F)cc2)C3=O)cc1F | i
CCNC(=O)CCc1c(C)nn(-c2ccc(F)cc2)c1Oc1ccc(F)cc1F | i
COc1ccc(CC(=O)NCc2nnc3ccccn23)cc1 | i
COCCN1Cc2nc(Nc3ccccc3F)ccc2OCC1=O | i
Cc1cccc(-c2nocc2CCC(=O)NCc2ccccc2F)c1 | i
Cc1ccc(-c2nccn3cc(C(=O)NCC(C)C)nc23)cc1 | i
Cc1noc([C@@H](C)NC(=O)c2ccc(Cl)cc2)c1C(=O)O | i
N#Cc1ccc(C(=O)N2CCC[C@H]2c2nc(-c3ccccc3)no2)cc1 | i
CCOc1ccc(-c2[nH]nc3c2C(c2cc(OC)c(OC)cc2OC)C(C#N)=C(N)O3)cc1OC (stereo not drawn) | i
O=C1NC(=NC2CCCC2)C2(CCCN([S+](=O)([O-])c3cccs3)C2)N1c1cccnc1 (stereo not drawn) | i
O=c1[nH]c2cc3c(cc2cc1CN1CC[C@H](O)C1)OCO3 | 28µM*
Cc1noc(C)c1C(=O)N(C)Cc1ccc2c(c1)OCO2 | i
COc1ccc(Cl)cc1S(=O)(=O)N1CCC(n2cnnc2C(C)C)CC1 | i
CC(C#N)(NC(=O)CSc1ccc2ccccc2n1)C1CC1 (stereo not drawn) | i
SMILES | KDM5B inhibitor
O=C1CCN(Cc2ccc(F)cc2F)CCOCCN1 | i
CC(NC(=O)C1CCCO1)C(=O)N1CCN(c2ccccn2)CC1 (stereo not drawn) | 25µM*
CN(C)C(=O)c1nc(-c2cccc(F)c2)c2cnccn12 | 35µM*
CC1=C[C@@H](CNC(=O)CC(C)(C)CC(=O)O)[C@H](C(C)C)C[C@H]1Cc1nc2ccccc2[nH]1 | i
Cc1cccc(/C=C(/C(=O)N2CCCCCC2)c2cccs2)c1 | i
CCOc1ccc(C(=O)Nc2ccc3oc(-c4cccc(C)c4)nc3c2)cc1[N+](=O)[O-] | i
CCNC(=O)N(C1CC1)C1CCOC2(CCN(C(=O)CC3CCCC3)CC2)C1 (stereo not drawn) | i
COc1cc(SC)ccc1C(=O)Oc1ccccc1C | i
COCCNC(=O)CCc1ncc(-c2ccc(C)c(C)c2)o1 | i
CCOC(=O)C1(Cc2ccccc2C(F)(F)F)CCN(Cc2ccccn2)CC1 | i
N#CCOc1ccc(NC(=O)c2n[nH]c(=O)c3ccccc23)cc1 | i
Cc1cc2c(c(=O)n(-c3ccccc3)c(=O)n2CC(=O)Nc2ccc3c(c2)OCO3)n1C | i
CCn1ccc(C(=O)N2C[C@@H](Oc3cccnc3)C[C@@H]2C(=O)NCCOC)n1 | i
CC(C)[C@H](NC(=O)c1c(F)cccc1F)C(=O)OCc1ccc(C(N)=O)cc1 | i
CN(C)c1cccc(NC(=O)c2ccc3c(c2)NC(C)(COc2ccccc2)CO3)c1 (stereo not drawn) | 32µM*
COc1ccc(C)cc1NC(=O)c1nc(-c2ccccc2)oc1C | i
COc1ccc(CCc2nc3nccc(-c4ccccn4)n3n2)cc1OC | i
N#Cc1ccc(CN2CCc3cc(S(=O)(=O)N4CCOCC4)ccc32)c(F)c1 | i
